This is an account of results in PubChem BioAssay (NCI).

Test systems include NCI-H23 lung; NCI-H226 lung; NCI-H322M lung; HOP-62 NSCLC; NCI-H460 lung; HOP-92 NSCLC; NCI-H522 lung; A549/ATCC NSCLC; 786-0 renal; COLO 205 colon.
Common to all, as to assay: NCI-60 one-dose screen, 48 h (100 = growth as untreated, 0 = no growth, -100 = all killed)
Details in all cases: 10 µM unless noted

About 83,000 compounds went through this panel and 20% of them were active in at least one assay; those are over-represented in the sample as a whole.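 How to read the values: 0–100, growth inhibition (40 = 60% inhibited); 0, no net growth; -100 to 0, cell death (-40 = 40% of starting cells died; -100 = all dead).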 Values without a mark were called inactive. The source made the active and inactive calls. Rule for the calls: active = growth percent below 10; inactive = the rest.

With `NC(=S)N/N=C/c1ccc(OCc2ccccc2)cc1`, the growth was 84% in the assay with NCI-H23 lung; 61.1% with NCI-H226 lung; 79.9% with NCI-H322M lung; 93.8% in the assay with HOP-62 NSCLC; 86.7% with NCI-H460 lung; 48.5% in the assay with HOP-92 NSCLC. In addition, the growth in the assay on NCI-H522 lung was -24.1% (active); in the assay with A549/ATCC NSCLC it was 68.4%; in the assay with 786-0 renal it was 41.7%; in the assay with COLO 205 colon, 56.9%.

Take `N#Cc1ccc(NC(=O)Nc2ccc(Cc3ccc(NC(=O)Nc4ccc(C#N)cc4)cc3)cc2)cc1`: the growth is -4.62% (active) in the assay with NCI-H23 lung; 37.7% in the assay with NCI-H226 lung; 63.3% in the assay on NCI-H322M lung; 50.2% in the assay with HOP-62 NSCLC; 17.2% with NCI-H460 lung; 46.8% with HOP-92 NSCLC. Moreover, the growth in the assay on NCI-H522 lung was 28.2%; in the assay on A549/ATCC NSCLC it was 41.3%; in the assay with 786-0 renal, 49.3%; in the assay on COLO 205 colon, 29.5%.

With `C/C=C/C(N)=O`, the growth was 96.9% in the assay on NCI-H23 lung; 93.4% in the assay on NCI-H226 lung; 93.4% with NCI-H322M lung; 109% in the assay on HOP-62 NSCLC; 102% in the assay with NCI-H460 lung; 91.1% in the assay on HOP-92 NSCLC. For the same compound, the values for the growth in the assay on NCI-H522 lung, in the assay with A549/ATCC NSCLC and in the assay on COLO 205 colon were 104%, 106% and 107%, respectively.

On to `COc1ccc2[nH]c(=O)c(/C=C/C(=O)c3ccc(Nc4nccc(-c5ccc6ccccc6c5)n4)cc3)cc2c1`, for which the growth is 104% in the assay with NCI-H23 lung; 96.6% in the assay on NCI-H226 lung; 97.7% in the assay on NCI-H322M lung; 102% in the assay with HOP-62 NSCLC; 102% in the assay on NCI-H460 lung; 81.8% in the assay on HOP-92 NSCLC. Also, the growth in the assay on NCI-H522 lung is 99.5%; in the assay on A549/ATCC NSCLC, 97.3%; with 786-0 renal, 93.5%; with COLO 205 colon, 104%.

For the compound `CN(CC(=O)N(Cc1ccc(C2CCCCC2)cc1)c1ccc(C(=O)NO)cc1)S(=O)(=O)c1c(F)c(F)c(F)c(F)c1F`, the growth is 53.9% in the assay on NCI-H23 lung; 100% in the assay on NCI-H226 lung; 90% in the assay with NCI-H322M lung; 103% in the assay on HOP-62 NSCLC; 99.5% in the assay with NCI-H460 lung; 95% in the assay with HOP-92 NSCLC. Moreover, the growth in the assay with NCI-H522 lung was 45.3%; in the assay on A549/ATCC NSCLC, 102%; with COLO 205 colon, 67.9%.

Turning to `Cn1c2ccccc2c2c3c(c4c5ccccc5[nH]c4c21)C(=O)N(N)C3=O`, the growth with NCI-H23 lung is 46.1%; in the assay on NCI-H226 lung, 53.4%; in the assay with NCI-H322M lung, 85.1%; in the assay with HOP-62 NSCLC it was 44.3%; in the assay with NCI-H460 lung, 17.5%; in the assay with HOP-92 NSCLC, 80%. For the same compound, the results for the growth in the assay with NCI-H522 lung, in the assay with A549/ATCC NSCLC and with COLO 205 colon were 50.2%, 66.4% and 56.8%, respectively.

For `CS(=O)(=O)c1ccc(-c2cnc3ccc(-c4cccc(S(C)(=O)=O)c4)nn23)cc1`, the growth in the assay on NCI-H23 lung is 44%; in the assay on NCI-H226 lung, 65.1%; in the assay on NCI-H322M lung, 32.8%; in the assay with HOP-62 NSCLC it was 59.2%; in the assay with NCI-H460 lung it was 21.4%; in the assay on HOP-92 NSCLC, 16%. Moreover, the growth in the assay with NCI-H522 lung was 58.4%; in the assay on A549/ATCC NSCLC, 31%; in the assay on COLO 205 colon, 46.2%.

Regarding `CN1CCN(Cc2ccc(NC(=O)c3[nH]ncc3Nc3ncnc4c3CCC4)cc2)CC1`, the growth in the assay with NCI-H23 lung was 5.19% (active); with NCI-H226 lung it was 9.05% (active); in the assay with NCI-H322M lung, 16.5%; with HOP-62 NSCLC, 22.6%; in the assay with NCI-H460 lung, 6.72% (active); in the assay with HOP-92 NSCLC, -33% (active). In addition, the growth was 13.7% in the assay on NCI-H522 lung, 17.2% in the assay with A549/ATCC NSCLC and -37.5% (active) in the assay on COLO 205 colon.

Consider `CNC(=O)c1cc(Oc2ccc3nc(NC(=O)Nc4ccc(CN5CCOCC5)c(C(F)(F)F)c4)sc3c2)ccn1`, for which the growth was -4.08% (active) in the assay on NCI-H23 lung; 17.3% in the assay on NCI-H226 lung; 49.6% with NCI-H322M lung; 44.6% with HOP-62 NSCLC; 9.7% (active) in the assay on NCI-H460 lung; -7.77% (active) in the assay with HOP-92 NSCLC. In addition, the growth is 22.4% with NCI-H522 lung, 20.9% with A549/ATCC NSCLC and 21% with COLO 205 colon.

Take `Cc1ccc(C2CC3c4ccccc4C2C2CCCCN32)cc1` (configuration not stated): the growth in the assay on NCI-H23 lung is 93.6%; in the assay on NCI-H226 lung, 95.9%; with NCI-H322M lung it was 84.1%; in the assay with HOP-62 NSCLC, 98.6%; with NCI-H460 lung it was 104%; in the assay on HOP-92 NSCLC it was 85.4%. For the same compound, the growth in the assay on NCI-H522 lung is 72.6%; in the assay with A549/ATCC NSCLC, 89.9%; with 786-0 renal, 92.7%; in the assay with COLO 205 colon, 74%.

In the case of `COCCCNc1nc(NC(=O)c2ccc(F)cc2C)cc(-c2cccnc2)n1`, the growth in the assay on NCI-H23 lung was 107%; with NCI-H226 lung, 89.1%; in the assay on NCI-H322M lung, 102%; with HOP-62 NSCLC, 99.4%; with NCI-H460 lung it was 102%; in the assay with HOP-92 NSCLC it was 67%. For the same compound, the growth with NCI-H522 lung was 78.6%; in the assay on A549/ATCC NSCLC, 79.8%; in the assay with 786-0 renal, 98.4%; in the assay with COLO 205 colon, 111%.

For the compound `COc1ccc(CN2C(=O)/C(=C\c3cc(OC)c(OC)c(OC)c3)c3cc(OC)ccc32)cc1`, the growth was -44% (active) with NCI-H23 lung; -21.1% (active) with NCI-H226 lung; 8.29% (active) in the assay with NCI-H322M lung; 17.1% in the assay on HOP-62 NSCLC; -42.2% (active) in the assay with NCI-H460 lung; 37.6% in the assay on HOP-92 NSCLC. The growth is -70.1% (active) in the assay with NCI-H522 lung, 3.05% (active) in the assay on A549/ATCC NSCLC, 9.78% (active) in the assay with 786-0 renal and -46.3% (active) in the assay with COLO 205 colon.

For `Cc1cc(=O)oc2cc(Oc3nc(-c4cccs4)cn4c(-c5cccs5)cnc34)ccc12`, the growth in the assay with NCI-H23 lung was 56.6%; in the assay with NCI-H226 lung it was 83%; with NCI-H322M lung, 89.4%; with HOP-62 NSCLC, 59%; in the assay with NCI-H460 lung, 50.5%; in the assay on HOP-92 NSCLC, 7.71% (active). Moreover, the growth in the assay on NCI-H522 lung was 74.6%; with A549/ATCC NSCLC, 58.5%; with COLO 205 colon it was 75%.

On to `COC(/C=C/c1ccc([N+](=O)[O-])cc1)OC`, for which the growth in the assay on NCI-H23 lung is 96.5%; in the assay with NCI-H226 lung, 106%; in the assay with NCI-H322M lung it was 101%; with HOP-62 NSCLC it was 114%; in the assay with NCI-H460 lung, 112%; in the assay with HOP-92 NSCLC it was 85%. For the same compound, the growth was 86.9% with NCI-H522 lung, 95.4% in the assay with A549/ATCC NSCLC and 110% in the assay with COLO 205 colon.
